From PubChem BioAssay (NCATS)
Results filed as inconclusive are left out. Entries that show only a call come without a potency. Activity calls are given as the source filed them. The call rests on the fitted dose curve; in most records, active means well fitted curve in the direction sought with a large enough effect; inconclusive means small, poorly fitted or top-dose-only effect, or another doubt; inactive means no such curve, though single readings can be large; an effect the other way counts as inactive or inconclusive.

Legend:
[1] = qHTS of pediatric cancer cell lines to identify multiple opportunities for drug repurposing: Primary screen for DAOY cells (AID 1347090); further: series mostly up to about 46 µM; nearly all actives have a fitted effect of over 55% in size
Method in brief: (§1)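 Eight- or eleven-point concentration series, 48 h treatment at 37 degrees C in growth media; readout CellTiter-Glo luminescence. Potency and efficacy were taken from the concentration-response curves.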

[2] = qHTS of pediatric cancer cell lines to identify multiple opportunities for drug repurposing: Primary screen for SJ-GBM2 cells (AID 1347091)
Method in brief: as §1

[3] = qHTS of pediatric cancer cell lines to identify multiple opportunities for drug repurposing: Primary screen for A673 cells (AID 1347092); further: nearly all actives have a fitted effect of over 45% in size
Method in brief: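 Luminescence from CellTiter-Glo, taken after 15 min at room temperature, served as the proxy for metabolically active cells following 48 h treatment. Both potency and efficacy were taken from curves fitted to the titration data.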

[4] = qHTS of pediatric cancer cell lines to identify multiple opportunities for drug repurposing: Primary screen for SK-N-MC cells (AID 1347093); further: series mostly up to about 46 µM
Method in brief: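 Metabolically active cells were quantified by ATP-dependent luminescence (CellTiter-Glo, 15 min at room temperature) following 48 h treatment. Cells had been plated at 500-1,000 per well and settled for 5 h beforehand.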

[5] = qHTS of pediatric cancer cell lines to identify multiple opportunities for drug repurposing: Primary screen for NB-EBc1 cells (AID 1347095)
Method in brief: (§2)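 Cells plated at 500-1,000/well in growth medium, compounds added after 5 h. MIPE tested at 11 points (from 0.78 nM), NPC at 8 points (from 0.59 nM). CellTiter-Glo luminescence after 48 h; concentration-response curves from primary screen.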

[6] = qHTS of pediatric cancer cell lines to identify multiple opportunities for drug repurposing: Primary screen for U-2 OS cells (AID 1347096); further: nearly all actives have a fitted effect of over 50% in size
Method in brief: (§3)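 Cells (500-1,000/well) in growth media were settled 5 h at 37 degrees C, then given compounds for 48 h. Viability was read as CellTiter-Glo luminescence. Primary runs used MIPE at 11 points (0.78 nM-46 µM) and NPC at 8 points (0.59 nM-46 µM); follow-ups used 11 points.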

[7] = qHTS of pediatric cancer cell lines to identify multiple opportunities for drug repurposing: Primary screen for Saos-2 cells (AID 1347097); further: nearly all actives have a fitted effect of over 40% in size
Method in brief: as §2

[8] = qHTS of pediatric cancer cell lines to identify multiple opportunities for drug repurposing: Primary screen for SK-N-SH cells (AID 1347098);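 further: DMSO served as neutral control and bortezomib at 2.3 µM as positive control; nearly all actives have a fitted effect of over 65% in size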
Method in brief: (§4)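 Cells (500-1,000/well) rested 5 h, then received compounds for 48 h; metabolically active cells were measured by CellTiter-Glo luminescence. Final concentrations spanned up to 46 µM (MIPE, 11-point) or 0.59 nM-46 µM (NPC, 8-point) in primary screens, 11-point in follow-ups.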

[9] = qHTS of pediatric cancer cell lines to identify multiple opportunities for drug repurposing: Primary screen for NB1643 cells (AID 1347099); further: nearly all actives have a fitted effect of over 50% in size
Method in brief: as §2

[10] = qHTS of pediatric cancer cell lines to identify multiple opportunities for drug repurposing: Primary screen for LAN-5 cells (AID 1347100)
Method in brief: as §3

[11] = qHTS of pediatric cancer cell lines to identify multiple opportunities for drug repurposing: Primary screen for BT-12 cells (AID 1347101); further: nearly all actives have a fitted effect of over 25% in size; further: potency means the concentration at half of the fitted maximal effect
Method in brief: as §4

[12] = qHTS of pediatric cancer cell lines to identify multiple opportunities for drug repurposing: Primary screen for Rh18 cells (AID 1347102); further: nearly all actives have a fitted effect of over 65% in size
Method in brief: as §3

[13] = qHTS of pediatric cancer cell lines to identify multiple opportunities for drug repurposing: Primary screen for OHS-50 cells (AID 1347103); further: nearly all actives have a fitted effect of over 40% in size
Method in brief: as §4

[14] = qHTS of pediatric cancer cell lines to identify multiple opportunities for drug repurposing: Primary screen for RD cells (AID 1347104); further: nearly all actives have a fitted effect of over 55% in size
Method in brief: as §2

[15] = qHTS of pediatric cancer cell lines to identify multiple opportunities for drug repurposing: Primary screen for MG 63 (6-TG R) cells (AID 1347105); further: nearly all actives have a fitted effect of over 50% in size
Method in brief: as §2

[16] = qHTS of pediatric cancer cell lines to identify multiple opportunities for drug repurposing: Primary screen for control Hh wild type fibroblast cells (AID 1347106);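 further: series mostly up to about 46 µM; a drop in luminescence marks cytotoxicity and a rise apparent proliferation; nearly all actives have a fitted effect of over 55% in size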
Method in brief: as §3

[17] = qHTS of pediatric cancer cell lines to identify multiple opportunities for drug repurposing: Primary screen for Rh30 cells (AID 1347107); further: series mostly up to about 46 µM; nearly all actives have a fitted effect of over 75% in size
Method in brief: as §3

[18] = qHTS of pediatric cancer cell lines to identify multiple opportunities for drug repurposing: Primary screen for Rh41 cells (AID 1347108);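 further: series mostly up to about 46 µM; luminescence drop marks cytotoxic hits; nearly all actives have a fitted effect of over 70% in size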
Method in brief: as §2

[19] = qHTS of pediatric cancer cell lines to identify multiple opportunities for drug repurposing: Primary screen for BT-37 cells (AID 1347094); further: series mostly up to about 57 µM
Method in brief: as §2

[20] = qHTS of pediatric cancer cell lines to identify multiple opportunities for drug repurposing: Confirmatory screen for A673 cells (AID 1347110);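 further: potency means the concentration at half of the fitted maximal effect; cells exposed to compound for 48 h before the viability read; nearly all actives have a fitted effect of over 65% in size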
Method in brief: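 qHTS titration format: primary MIPE 0.78 nM-46 µM (11 pts), NPC 0.59 nM-46 µM; confirmation 11 pts. 48 h, CTG luminescence.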

Row | Structure (SMILES) | Potency [1] | Potency [2] | Potency [3] | Potency [4] | Potency [5] | Potency [6] | Potency [7] | Potency [8] | Potency [9] | Potency [10] | Potency [11] | Potency [12] | Potency [13] | Potency [14] | Potency [15] | Potency [16] | Potency [17] | Potency [18] | Potency [19] | Potency [20]
1 | CC(=O)N1CCN(c2ccc(O)cc2)CC1 | inactive | inactive | inactive | inactive | inactive | inactive | inactive | inactive | inactive | inactive | inactive | inactive | inactive | inactive | inactive | inactive | inactive | inactive |  | 
2 | Cc1coc2ccccc2c1=O | inactive | inactive | inactive |  | inactive | inactive | inactive | inactive | inactive | inactive | inactive |  |  | inactive |  | inactive | inactive | inactive | inactive | 
3 | COc1ccccc1N1CCN(CC(O)COc2cc(OC)c(OC)c(OC)c2)CC1 (stereo not drawn) | inactive | inactive | inactive |  | inactive | inactive | inactive | inactive | inactive | inactive | inactive | inactive | inactive | inactive |  | inactive | inactive | inactive | inactive | 
4 | CCCCCC1Nc2cc(C(F)(F)F)c(S(N)(=O)=O)cc2S(=O)(=O)N1 (stereo not drawn) | inactive | inactive | inactive |  | inactive | inactive | inactive | inactive | inactive | inactive | inactive | inactive | inactive |  | inactive |  | inactive | inactive | inactive | 
5 | CC(C)C[C@H](NC(=O)CNC(=O)[C@H](Cc1ccc(O)cc1)NC(=O)[C@H](CO)NC(=O)[C@H](Cc1c[nH]c2ccccc12)NC(=O)[C@H](Cc1cnc[nH]1)NC(=O)[C@@H]1CCC(=O)N1)C(=O)N[C@@H](CCCN=C(N)N)C(=O)N1CCC[C@H]1C(=O)NCC(N)=O (stereo in doubt) | inactive | inactive | inactive |  | inactive | inactive | inactive | inactive | inactive | inactive | inactive | inactive |  |  |  | inactive | inactive |  | inactive | 
6 | C=C(C)C(=O)OCC(O)CO (stereo not drawn) | inactive | inactive | inactive |  | inactive | inactive | inactive | inactive | inactive |  | inactive | inactive | inactive | inactive | inactive | inactive | inactive | inactive | inactive | 
7 | CC(=O)/C=C/C=C1/C2CCC(C2)C1(C)C (stereo not drawn) | inactive | inactive | inactive |  | inactive | inactive | inactive | inactive | inactive | inactive | inactive | inactive | inactive | inactive | inactive | inactive | inactive | inactive | inactive | 
8 | Nc1c[n+](N2CCOCC2)no1 | inactive | inactive | inactive |  | inactive | inactive | inactive | inactive | inactive | inactive | inactive | inactive | inactive | inactive | inactive | inactive | inactive | inactive | inactive | 
9 | OCCOCCN1CCN(C(c2ccccc2)c2ccc(Cl)cc2)CC1 (stereo not drawn) | inactive | inactive | inactive |  | inactive | inactive | inactive | inactive | inactive | inactive | inactive | inactive |  | inactive | inactive | inactive | inactive | inactive | inactive | 
10 | CN(C)[C@@H]1C(=O)C(C(N)=O)=C(O)[C@@]2(O)C(=O)C3=C(O)c4c(O)cccc4C[C@H]3C[C@@H]12 | inactive | inactive | inactive | inactive | inactive | inactive | inactive | inactive | inactive |  | 17.4 µM (active) |  |  | inactive | inactive | inactive | inactive | inactive |  | 
11 | Cc1ccc2ccc(Cl)cc2n1 | inactive | inactive | inactive |  | inactive | inactive | inactive | inactive | inactive | inactive | inactive | inactive | inactive | inactive | inactive | inactive |  | inactive | inactive | 
12 | COc1cc(NS(=O)(=O)c2ccc(N)cc2)nc(C)n1 | inactive | inactive | inactive |  | inactive | inactive | inactive | inactive | inactive | inactive | inactive | inactive | inactive | inactive | inactive | inactive | inactive |  | inactive | 
13 | O=C(OCCN1CCOCC1)c1cccnc1Nc1cccc(C(F)(F)F)c1 | inactive | inactive | inactive |  | inactive | inactive | inactive | inactive | inactive | inactive | inactive | inactive |  | inactive | inactive | inactive |  | inactive | inactive | 
14 | CSCC[C@H](NC(=O)[C@H](Cc1c[nH]c2ccccc12)NC(=O)CCNC(=O)OC(C)(C)C)C(=O)N[C@@H](CC(=O)O)C(=O)N[C@@H](Cc1ccccc1)C(N)=O | inactive | inactive | inactive |  | inactive | inactive | inactive | inactive | inactive | inactive | inactive | inactive | inactive | inactive | inactive | inactive | inactive | inactive | inactive | 
15 | CC(C)(C)CC(=O)OCC(=O)[C@@]1(O)CC[C@H]2[C@@H]3CCC4=CC(=O)C=C[C@]4(C)[C@H]3[C@@H](O)C[C@@]21C | inactive | inactive | inactive | inactive |  | inactive |  | inactive | inactive |  | inactive | inactive |  |  | inactive | inactive | inactive | inactive | inactive | 2.33 µM (active)
